In ChEMBL document CHEMBL1961873, “Compounds: GSK PKIS; Assays: Nanosyn kinase panel” (2012):

Biological target: Fibroblast growth factor receptor 4 (Homo sapiens) (UniProt P22455)
Settings: at 0.1 µM
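Further: values are mean percent inhibition of FGFR4.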

Chain of Fibroblast growth factor receptor 4 (Homo sapiens) (P22455 22-802 limits assumed): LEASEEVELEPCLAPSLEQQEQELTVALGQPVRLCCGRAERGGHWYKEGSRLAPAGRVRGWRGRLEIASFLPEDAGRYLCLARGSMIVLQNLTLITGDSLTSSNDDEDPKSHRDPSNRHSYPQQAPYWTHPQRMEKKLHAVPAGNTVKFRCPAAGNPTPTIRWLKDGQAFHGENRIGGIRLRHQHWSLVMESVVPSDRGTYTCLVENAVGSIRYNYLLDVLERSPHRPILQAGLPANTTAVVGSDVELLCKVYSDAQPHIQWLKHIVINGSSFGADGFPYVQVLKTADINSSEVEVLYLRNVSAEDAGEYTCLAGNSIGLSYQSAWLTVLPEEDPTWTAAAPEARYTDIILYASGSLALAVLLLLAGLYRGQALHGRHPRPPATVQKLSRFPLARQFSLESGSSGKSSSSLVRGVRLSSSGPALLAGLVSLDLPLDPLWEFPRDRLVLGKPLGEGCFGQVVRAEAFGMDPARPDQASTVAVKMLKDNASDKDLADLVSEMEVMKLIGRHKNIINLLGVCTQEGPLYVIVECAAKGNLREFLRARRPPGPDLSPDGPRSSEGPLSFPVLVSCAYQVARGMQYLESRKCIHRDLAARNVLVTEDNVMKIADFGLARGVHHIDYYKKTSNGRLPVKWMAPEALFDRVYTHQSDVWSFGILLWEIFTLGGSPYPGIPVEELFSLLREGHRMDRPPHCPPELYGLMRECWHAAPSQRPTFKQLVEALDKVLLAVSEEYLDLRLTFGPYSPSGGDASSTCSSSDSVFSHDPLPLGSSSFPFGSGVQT

Point of comparison: `CS(=O)(=O)Nc1ccc(N/C=C2\C(=O)Nc3ccccc32)cc1`, inhibition 2.33%. Against it:
- Nc1nc(-c2ccccn2)c(-c2ccc3ncccc3n2)s1 — lower, -1.61%
- COc1cccc(-n2ncc3c(N/N=C/c4cccc(F)c4)ncnc32)c1 — lower, -3.35%
- CCn1c(-c2nonc2N)nc2c(C#CC(C)(C)O)nc(OC[C@@H](N)c3ccccc3)cc21 — lower, 2.3%
- COc1ccc(-c2coc3ncnc(N)c23)cc1 — lower, -5.79%
- Cc1cccc(-c2n[nH]cc2-c2ccc3ncccc3n2)n1 — higher, 3.49%
- Nc1ncnc2occ(-c3ccc(NC(=O)Nc4cc(C(F)(F)F)cc(C(F)(F)F)c4)cc3)c12 — higher, 3.02%
- [O-][S+]1CCN(Cc2ccc(-c3ccc4ncnc(Nc5ccc(OCc6ccccc6)c(F)c5)c4c3)o2)CC1 — lower, 0.38%
- Nc1nc(-c2ccc3c(c2)C(=Cc2cc(Br)c(O)c(Br)c2)C(=O)N3)cs1 — lower, -4.66%
- CC1=C(C(=O)Nc2ccc3[nH]ncc3c2)C(c2ccc3ccccc3c2)CC(=O)N1 (stereo unspecified) — lower, 0.62%
- CS(=O)(=O)CCNCc1ccc(-c2ccc3ncnc(Nc4ccc(OCc5ccccc5)c(Cl)c4)c3c2)o1 — lower, -0.26%
- c1cnn2ncc(-c3ccnc(Nc4ccc5c(c4)OCCO5)n3)c2c1 — lower, -0.77%
- CN1CCC(C(=O)Nc2n[nH]c3nnc(-c4ccccc4)cc23)CC1 — lower, -8.44%
- Cn1cc(C=C2C(=O)Nc3cccnc32)c2ccccc21 — higher, 2.46%
- Cc1nnc(-c2ccc(C)c(-c3ccc(C(=O)Nc4cccc(C#N)c4)cc3)c2)o1 — lower, 2.08%
- CNC(=O)c1cncc(/C=C/c2c(Cl)cccc2Cl)c1 — lower, 1.14%
- N#Cc1c(NC(=O)c2cccc3ccccc23)sc2c1CCCC2 — lower, -2.84%
- CCn1c(-c2nonc2N)nc2cnc(Oc3cccc(NC(=O)c4ccc(OCCN5CCOCC5)cc4)c3)cc21 — lower, -4.45%
- COc1ccccc1Nc1ncc(-c2ccccc2)o1 — lower, -2.79%
- COc1ccc(COc2ccc(Cc3cnc(N)nc3N)cc2OC)cc1 — higher, 3.95%
- CC1=C(C(=O)Nc2ccc3[nH]ncc3c2)C(c2ccc(Cl)c(Cl)c2)CC(=O)N1 (stereo unspecified) — lower, 1.31%
- COc1cc2ncn(-c3cc(O[C@@H](C)c4ccccc4Cl)c(C(N)=O)s3)c2cc1OC — lower, 0.49%
- NS(=O)(=O)c1cccc(-c2ccc3c(NC(=O)C4CC4)n[nH]c3c2)c1 — lower, 0.21%
- Nc1ncnc2occ(-c3ccc(NC(=O)Nc4cccc(C(F)(F)F)c4)cc3)c12 — lower, -1%
- O=C1Nc2ccc(C(=O)c3ccco3)cc2C1=Cc1cc(Cl)c(O)c(Cl)c1 — higher, 2.69%
- COc1cc2c(cc1Nc1nc(N3CCc4ccccc43)c3cc[nH]c3n1)N(C(=O)CN(C)C)CC2 — lower, -1.03%
- CCc1cccc(NC(=O)Nc2ccc(Oc3ccc4nc(NC(=O)OC)[nH]c4c3)cc2)c1 — higher, 4.21%
- CCN1CCC(CC(=O)Nc2n[nH]c3nc(-c4cccs4)c(Br)cc23)CC1 — lower, 0.71%
- Cc1ccc(NC(=O)c2ccnc(N3CCCC3)c2)cc1-c1ccc(C(=O)NCC2CC2)cc1 — lower, -8.29%
- CCn1c(-c2nonc2N)nc2c(C#CC(C)(C)O)nc(CN3CCCC3)cc21 — lower, -0.75%
- COc1cc(C)c(NC(=O)CN(C)C)cc1Nc1nc(Nc2cccc(F)c2C(N)=O)c2cc[nH]c2n1 — lower, -1.04%
